# Bioassay records deposited in PubChem BioAssay by National Center for Advancing Translational Sciences (NCATS).
# The list is not random: actives were taken first. Their share in the collection is about 6.9%.
# IL-1B inflam inh: qHTS for Inhibitors of Inflammasome Signaling: IL-1-beta AlphaLISA Primary Screen; AID 743279, 2014; 4.7% of 360,000 active; activity change, % at 57.5 µM; THP-1 LPS/ATP IL-1B secretion, AlphaLISA, 16 h; stronger effect = lower value; in the data active means activity change below about -50%; inconclusive means mostly about -30% to -49%; further: on the % scale 0 is the no-effect control and ±100 the full control effect
#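 THP-1 cells pretreated 1 hr with compounds (up to 57.5 uM final), then stimulated with LPS (250 ng/mL final) plus ATP (1.25 mM final); secreted IL-1B measured by AlphaLISA after 16 hr, decreased signal indicating inhibition.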
# MCF10A rereplic: A quantitative high throughput screen for small molecules that induce DNA re-replication in MCF 10a normal breast cells; MCF 10A DNA re-replication, Hoechst nuclear intensity, 48 h; Potency, µM (top dose mostly 46.1 µM), without a hit: at the highest dose activity, positive = re-replication, most hits filed as activators; 2.9% of 350,000 active; further: potency means the concentration at half of the fitted maximal effect; % of control where 0% means no effect; nearly all actives have a fitted effect of over 50% in size
# Vif-A3G inh: qHTS for Inhibitors of Vif-A3G Interactions: qHTS | 0.076% of 410,000 active | Potency, µM (series often up to 46.1 µM), without a hit: at the highest dose activity, negative = active, actives largely listed as inhibitors | HeLa A3G-eYFP + Vif (tagged APOBEC3G with the HIV-1 protein that degrades it), YFP fluorescence, overnight | AID 602310, 2012; further: potency means the concentration at half of the fitted maximal effect; on the % scale 0 is the no-effect control and ±100 the full control effect; nearly all actives have a fitted effect of over 60% in size
# Target sequence (Q9HC16 whole entry, looked up): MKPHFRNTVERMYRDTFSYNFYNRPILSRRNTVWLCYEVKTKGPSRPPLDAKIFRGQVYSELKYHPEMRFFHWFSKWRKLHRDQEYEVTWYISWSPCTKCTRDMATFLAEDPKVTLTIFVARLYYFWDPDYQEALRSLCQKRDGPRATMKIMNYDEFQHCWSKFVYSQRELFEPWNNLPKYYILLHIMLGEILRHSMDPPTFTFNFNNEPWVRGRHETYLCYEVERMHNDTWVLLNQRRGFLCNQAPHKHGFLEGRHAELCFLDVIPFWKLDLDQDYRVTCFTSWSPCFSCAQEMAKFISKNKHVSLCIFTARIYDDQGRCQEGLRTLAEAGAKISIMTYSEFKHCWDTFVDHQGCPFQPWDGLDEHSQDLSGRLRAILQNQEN
#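 HeLa cells stably expressing Vif and C-terminally eYFP-tagged A3G, seeded overnight at 37 deg C, then exposed to compound by pintool overnight at 37 deg C. Rise in yellow fluorescence (Ex 488/Em 500-530, Acumen) marks blocked Vif-driven A3G degradation.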
# SW480 rerep: A quantitative high throughput screen for small molecules that induce DNA re-replication in SW480 colon adenocarcinoma cells. SW480 DNA re-replication, Hoechst DNA content imaging, 48 h. Potency, µM (titrated, usually from 46.1 µM), without a hit: top-dose re-replication activation, most hits filed as activators. 1.8% of 340,000 active. AID 624297, 2012; further: potency means the concentration at half of the fitted maximal effect; % of control where 0% means no effect; nearly all actives have a fitted effect of over 55% in size
#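 First, 250 cells per well were seeded. Next, compound or vehicle (23 nL) was pinned in, plates sat 48 hr at 37 C. Finally Hoechst was added for 40 min before fluorescence scanning.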
# Giardia killer: Small Molecules that selectively kill Giardia lamblia: qHTS. Giardia lamblia trophozoite viability. activity change, % at 7.66 µM, hits read low. 0.15% of 340,000 active. AID 540267, 2011; in the data active means activity change below about -80%; inconclusive means between about -30% and that limit;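 further: parasites exposed to compound for two days anaerobically before the ATP read; on the % scale 0 is the no-effect control and ±100 the full control effect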
#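 Media and compound were dispensed first, then trophozoites at 100 cells/well; plates sat 48 hrs at 37 deg C without oxygen before ATP luminescence reagent was added and read after 15-30 min at room temperature.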
# Vif-APOBEC3F blk: qHTS for Inhibitors of Vif-A3F Interactions: qHTS; 0.2% of 390,000 active; Potency, µM (top dose mostly 46.1 µM), inactives show at the top dose activity, negative = active; HeLa A3F-eYFP + Vif (tagged APOBEC3F with the HIV-1 protein that degrades it), YFP fluorescence increase; AID 602313, 2012; further: potency means the concentration at half of the fitted maximal effect; % of control where 0% means no effect; nearly all actives have a fitted effect of over 65% in size
#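 Fluorescence increase (Ex 488/Em 500-530) after overnight compound treatment at 37 deg C flags inhibition of Vif-driven A3F-eYFP loss in stable HeLa A3F-eYFP/Vif cells seeded overnight beforehand.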
# The depositor's hits bear a star; ? = inconclusive; / = not tested or not shown. Unless noted, the call rests on the fitted dose curve; in most records, active means well fitted curve in the direction sought with a large enough effect; inconclusive means small, poorly fitted or top-dose-only effect, or another doubt; inactive means no such curve, though single readings can be large; an effect the other way counts as inactive or inconclusive.
SMILES,IL-1B inflam inh,MCF10A rereplic,Vif-A3G inh,SW480 rerep,Giardia killer,Vif-APOBEC3F blk
COc1ccc(C(=O)C=CNNC(=O)c2ccc(Cl)cc2)cc1,147.8,5.8µM*,-10.7%,3.66µM*,11.5,?
CC(C)=CCc1c2c(c3occ(-c4ccc(O)cc4)c(=O)c3c1O)C=CC(C)(C)O2,-81.7*,?,1.2%,0.8%,3.4,7.2%
COc1ccc(NC(=O)COC(=O)c2cc(OC)c(OC)cc2NC(=O)c2ccco2)cc1OC,-7.5,?,?,10.3µM*,5.4,?
COc1ccc(CNC(=O)CC(c2ccc(OC)c(OC)c2)N2Cc3ccccc3C2=O)cc1 (centres undefined),/,/,3.2%,/,/,4.4%
COc1ccc(/C=C2\SC(=O)N(CC(=O)Nc3ccc(F)cc3)C2=O)cc1O,?,25.9µM*,-24.4%,-13.0%,7.2,-7.9%
COc1cc(/C=C(\C#N)C(=O)NC2CCCCC2C)ccc1OS(=O)(=O)c1ccc(C)cc1 (centres undefined),-102.8*,18.4µM*,?,?,-15.7,-26.4%
COc1ccc(C2=NN(c3nc(-c4ccccc4)c(CC(=O)O)s3)C(c3ccco3)C2)cc1 (centres undefined),7.8,20.6µM*,-16.7%,?,-14.7,2.0%
Cc1ccc2[nH]c3c(NCc4ccccc4)ncnc3c2c1,-1.7,?,-7.0%,-7.4%,38.0,-0.3%
COc1ccccc1N1CCN(c2ccc(-c3ccccc3)nn2)CC1,-12.1,2.59µM*,?,4.11µM*,?,-21.0%
O=C(/C=C/c1ccc(F)cc1)c1ccccc1Br,?,?,-15.7%,/,14.1,-16.3%
CCCCN(CCCC)CCCNC(=O)c1cc(-c2ccc(Cl)s2)nc2ccccc12,/,/,4.8%,/,/,-1.0%
O=C(CSc1nccn1Cc1ccccc1)NCc1ccccc1Cl,/,/,-6.1%,/,/,3.9%
COc1cc(CN(C(=O)c2ccccc2[N+](=O)[O-])c2ccccn2)cc(OC)c1OC,/,/,-1.3%,/,/,4.2%
COc1ccc(NC(=O)C(=O)NCc2ccco2)c(OC)c1,/,/,5.6%,/,/,1.6%
Cc1cc(NC2CCCC2)n2nc(C)c(-c3ccccc3)c2n1,-74.1*,?,1.6%,22.0%,-23.9,-0.2%
CC(/C=N/NC(=O)c1n[nH]c2c1CCC2)=C\c1ccccc1,63.4,0.259µM*,-50.3%,0.731µM*,-5.4,-3.7%
COc1ccc(C=CC(=O)c2ccc(OCc3ccccc3)c(OC)c2)cc1OC,-5.8,/,-10.0%,/,/,-1.5%
CCNC(=O)c1ccccc1SCc1ccccc1,0.1,2.4%,-13.4%,-9.7%,5.1,8.0%
Cc1cccc(NS(=O)(=O)c2ccc(C)c(NS(=O)(=O)c3cccs3)c2)c1,-61.6*,1.3%,-5.5%,23.4%,3.8,7.1%
Cc1ccc(Cl)cc1NC(=O)CC(O)(C(F)(F)F)C(F)(F)F,-82.6*,26.6%,-0.4%,18.4µM*,21.3,-9.8%
COc1ccc(-c2nc3scc(CCNS(=O)(=O)c4c(C)noc4C)n3n2)cc1OC,/,/,5.4%,/,/,1.9%
COc1ccc(/C=C2\Oc3ccccc3C2=O)cc1,-5.6,-29.7%,-6.8%,-2.3%,-29.9,0.2%
Cc1ccc(S(=O)(=O)N2CCCN(C)CC2)cc1,7.3,?,-12.9%,4.1%,-14.0,3.8%
Cc1ccc(Cn2ccnc2SCC(=O)Nc2ccccc2C(F)(F)F)cc1,/,/,6.2%,/,/,0.4%
COc1ccccc1C(=O)Nc1ccc(N2CCN(C(C)=O)CC2)cc1,-55.6*,-28.5%,-0.9%,-15.8%,-16.1,-1.7%
SMILES,IL-1B inflam inh,MCF10A rereplic,Vif-A3G inh,SW480 rerep,Giardia killer,Vif-APOBEC3F blk
COc1ccc(S(=O)(=O)N2CCCCCC2)cc1C(=O)N(C)Cc1ccc(F)cc1,-25.8,-9.5%,0.8%,-57.0%,-11.1,-12.3%
CCCN1C(=O)c2ccccc2NC1c1ccc(Cl)c(Cl)c1 (centres undefined),-1.4,16.0%,-7.1%,0.2%,-0.2,-18.7%
COCCNC(=S)N1CCN(c2nc(-c3ccc(Cl)cc3)cs2)CC1,-20.1,?,3.1%,3.6%,-5.8,9.2%
O=C(O)CC/C=C\CC[C@@H]1[C@@H](N2CCCCC2)[C@@H](O)C[C@@H]1OCc1ccc(-c2ccccc2)cc1,/,8.0%,/,-0.2%,/,/
CCCCCc1c(-c2cccc(Cl)c2)ncn1CCc1ccccc1OC,0.0,/,/,/,/,/
Cc1oc(-c2ccc(Cl)cc2)nc1CS(=O)CC(=O)NCCCN1CCN(Cc2ccccc2)CC1 (centres undefined),-79.5*,7.3%,-1.1%,74.0%,19.8,1.9%
Oc1ccc(/C=N/Nc2ccnc3cc(Cl)ccc23)cc1O,79.7,23.0%,-16.8%,16.4µM*,-11.7,-6.4%
CCNC(=S)N1CCN(C(=O)C(Cc2ccccc2)NC(C)=O)CC1 (centres undefined),-6.0,0.651µM*,0.3%,5.2%,0.0,0.2%
Cc1ccccc1C(=O)OCc1cc(=O)n2nc(C(C)C)sc2n1,/,/,-1.5%,/,/,9.2%
